# The full ranking holds about 16,000 sequences; the median of “rpm ratio (pull-down/input)” is about 0.94, and the highest 2% start at about 1.7. The sample holds the highest values, similar sequences and a random draw of the others, so the mix is not that of the screen.
# Target: T1, MBP-FoxP1dN (Mus musculus, UniProt P58462 326-579)
# T1 sequence: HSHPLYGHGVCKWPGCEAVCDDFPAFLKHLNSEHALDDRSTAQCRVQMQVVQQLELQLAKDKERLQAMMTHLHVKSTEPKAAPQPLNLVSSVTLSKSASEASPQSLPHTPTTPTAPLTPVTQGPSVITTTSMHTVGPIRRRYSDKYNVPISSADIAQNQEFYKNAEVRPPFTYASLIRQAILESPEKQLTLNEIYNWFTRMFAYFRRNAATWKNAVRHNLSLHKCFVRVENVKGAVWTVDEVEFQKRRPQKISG
# Assay: PD-seq (MBP pull-down with sequencing); 20 mM Tris-HCl pH 7.5, 100 mM NaCl, 1.5 mM MgCl2, 0.4 uM protein, 0.1 uM dsDNA library, 30 min, room temperature, amylose pull-down; high values mean tight binding
# Settings: protein: recombinant; tags: His6-MBP; chain copies: 2; dsDNA, one strand shown
# Procedure, shortened: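 Binding is the reads-per-million enrichment of pull-down relative to input, pooled across replicates. For this, 0.4 µM His6-MBP-tagged mouse FoxP3 or FoxP1 fragment lacking the N-terminus, made in E. coli, was incubated with 0.1 µM Klenow-filled double-stranded degenerate DNA library for 30 min at room temperature in Tris pH 7.5 buffer with NaCl and MgCl2. Complexes bound to amylose resin were washed three times before proteinase K released the DNA for PCR barcoding and Illumina sequencing.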
row,Sequence,binding signal
1,GATGATTGTTCTCCCAGCTGATGAATTTGTATTGTCGAGTAAACAAATTTTCCTAATCTTTCTGTTCAAGCGCCATCTAC,2.88 RPM ratio (pull-down/input)
2,GATGATTGTTCTCCCAGCTGATGAATTACGGGCATCGAGTAAACAAATTTTCCTAATCTTTCTGTTCAAGCGCCATCTAC,1.11 RPM ratio (pull-down/input)
3,GATGATTGTTCTCCCAGCTGATGAATTGTTTTCGTCGAGTAAACAAATTTTCCTAATCTTTCTGTTCAAGCGCCATCTAC,2.02 RPM ratio (pull-down/input)
4,GATGATTGTTCTCCCAGCTGATGAATTTTATTTGTCGAGTAAACAAATTTTCCTAATCTTTCTGTTCAAGCGCCATCTAC,2.45 RPM ratio (pull-down/input)
5,GATGATTGTTCTCCCAGCTGATGAATTTCAGGTATCGAGTAAACAAATTTTCCTAATCTTTCTGTTCAAGCGCCATCTAC,0.919 RPM ratio (pull-down/input)
6,GATGATTGTTCTCCCAGCTGATGAATTTTATTGGTCGAGTAAACAAATTTTCCTAATCTTTCTGTTCAAGCGCCATCTAC,1.74 RPM ratio (pull-down/input)
7,GATGATTGTTCTCCCAGCTGATGAATTTTTTTGTTCGAGTAAACAAATTTTCCTAATCTTTCTGTTCAAGCGCCATCTAC,0.971 RPM ratio (pull-down/input)
8,GATGATTGTTCTCCCAGCTGATGAATTAAAAACATCGAGTAAACAAATTTTCCTAATCTTTCTGTTCAAGCGCCATCTAC,2.08 RPM ratio (pull-down/input)
9,GATGATTGTTCTCCCAGCTGATGAATTTTTATTTTCGAGTAAACAAATTTTCCTAATCTTTCTGTTCAAGCGCCATCTAC,2.75 RPM ratio (pull-down/input)
10,GATGATTGTTCTCCCAGCTGATGAATTATACAGCTCGAGTAAACAAATTTTCCTAATCTTTCTGTTCAAGCGCCATCTAC,1.03 RPM ratio (pull-down/input)
11,GATGATTGTTCTCCCAGCTGATGAATTCCTAGGTTCGAGTAAACAAATTTTCCTAATCTTTCTGTTCAAGCGCCATCTAC,0.762 RPM ratio (pull-down/input)
12,GATGATTGTTCTCCCAGCTGATGAATTATGTTCGTCGAGTAAACAAATTTTCCTAATCTTTCTGTTCAAGCGCCATCTAC,1.06 RPM ratio (pull-down/input)
13,GATGATTGTTCTCCCAGCTGATGAATTCAACATTTCGAGTAAACAAATTTTCCTAATCTTTCTGTTCAAGCGCCATCTAC,0.941 RPM ratio (pull-down/input)
14,GATGATTGTTCTCCCAGCTGATGAATTGTTGCTTTCGAGTAAACAAATTTTCCTAATCTTTCTGTTCAAGCGCCATCTAC,2.12 RPM ratio (pull-down/input)
15,GATGATTGTTCTCCCAGCTGATGAATTTGATCACTCGAGTAAACAAATTTTCCTAATCTTTCTGTTCAAGCGCCATCTAC,1.02 RPM ratio (pull-down/input)
16,GATGATTGTTCTCCCAGCTGATGAATTTCAAATTTCGAGTAAACAAATTTTCCTAATCTTTCTGTTCAAGCGCCATCTAC,0.846 RPM ratio (pull-down/input)
17,GATGATTGTTCTCCCAGCTGATGAATTTTTGACATCGAGTAAACAAATTTTCCTAATCTTTCTGTTCAAGCGCCATCTAC,1.09 RPM ratio (pull-down/input)
18,GATGATTGTTCTCCCAGCTGATGAATTCTTCTGATCGAGTAAACAAATTTTCCTAATCTTTCTGTTCAAGCGCCATCTAC,0.96 RPM ratio (pull-down/input)
19,GATGATTGTTCTCCCAGCTGATGAATTTCCTATATCGAGTAAACAAATTTTCCTAATCTTTCTGTTCAAGCGCCATCTAC,0.903 RPM ratio (pull-down/input)
20,GATGATTGTTCTCCCAGCTGATGAATTCTGTATTTCGAGTAAACAAATTTTCCTAATCTTTCTGTTCAAGCGCCATCTAC,1.18 RPM ratio (pull-down/input)
21,GATGATTGTTCTCCCAGCTGATGAATTACAGTACTCGAGTAAACAAATTTTCCTAATCTTTCTGTTCAAGCGCCATCTAC,1.06 RPM ratio (pull-down/input)

row,Sequence,binding signal
1,GATGATTGTTCTCCCAGCTGATGAATTATCGGCTTCGAGTAAACAAATTTTCCTAATCTTTCTGTTCAAGCGCCATCTAC,0.859 RPM ratio (pull-down/input)
2,GATGATTGTTCTCCCAGCTGATGAATTCTCTTTATCGAGTAAACAAATTTTCCTAATCTTTCTGTTCAAGCGCCATCTAC,0.967 RPM ratio (pull-down/input)
3,GATGATTGTTCTCCCAGCTGATGAATTATTAATGTCGAGTAAACAAATTTTCCTAATCTTTCTGTTCAAGCGCCATCTAC,1.35 RPM ratio (pull-down/input)
4,GATGATTGTTCTCCCAGCTGATGAATTGTTTAGGTCGAGTAAACAAATTTTCCTAATCTTTCTGTTCAAGCGCCATCTAC,1.93 RPM ratio (pull-down/input)
5,GATGATTGTTCTCCCAGCTGATGAATTTTTTAGCTCGAGTAAACAAATTTTCCTAATCTTTCTGTTCAAGCGCCATCTAC,0.853 RPM ratio (pull-down/input)
6,GATGATTGTTCTCCCAGCTGATGAATTAGTAACATCGAGTAAACAAATTTTCCTAATCTTTCTGTTCAAGCGCCATCTAC,1.45 RPM ratio (pull-down/input)
7,GATGATTGTTCTCCCAGCTGATGAATTTCAATAATCGAGTAAACAAATTTTCCTAATCTTTCTGTTCAAGCGCCATCTAC,1.31 RPM ratio (pull-down/input)
8,GATGATTGTTCTCCCAGCTGATGAATTGACTTCTTCGAGTAAACAAATTTTCCTAATCTTTCTGTTCAAGCGCCATCTAC,0.996 RPM ratio (pull-down/input)
9,GATGATTGTTCTCCCAGCTGATGAATTTATTTTGTCGAGTAAACAAATTTTCCTAATCTTTCTGTTCAAGCGCCATCTAC,1.62 RPM ratio (pull-down/input)
10,GATGATTGTTCTCCCAGCTGATGAATTGCAACCATCGAGTAAACAAATTTTCCTAATCTTTCTGTTCAAGCGCCATCTAC,1.45 RPM ratio (pull-down/input)
11,GATGATTGTTCTCCCAGCTGATGAATTAAGCCTATCGAGTAAACAAATTTTCCTAATCTTTCTGTTCAAGCGCCATCTAC,0.873 RPM ratio (pull-down/input)
12,GATGATTGTTCTCCCAGCTGATGAATTGTTGTGTTCGAGTAAACAAATTTTCCTAATCTTTCTGTTCAAGCGCCATCTAC,2.57 RPM ratio (pull-down/input)
13,GATGATTGTTCTCCCAGCTGATGAATTTGTGTTCTCGAGTAAACAAATTTTCCTAATCTTTCTGTTCAAGCGCCATCTAC,1.48 RPM ratio (pull-down/input)
14,GATGATTGTTCTCCCAGCTGATGAATTCAGATTATCGAGTAAACAAATTTTCCTAATCTTTCTGTTCAAGCGCCATCTAC,0.977 RPM ratio (pull-down/input)
15,GATGATTGTTCTCCCAGCTGATGAATTTACCGAATCGAGTAAACAAATTTTCCTAATCTTTCTGTTCAAGCGCCATCTAC,1.37 RPM ratio (pull-down/input)
16,GATGATTGTTCTCCCAGCTGATGAATTATCAAAATCGAGTAAACAAATTTTCCTAATCTTTCTGTTCAAGCGCCATCTAC,1.22 RPM ratio (pull-down/input)
17,GATGATTGTTCTCCCAGCTGATGAATTGACAATATCGAGTAAACAAATTTTCCTAATCTTTCTGTTCAAGCGCCATCTAC,1.86 RPM ratio (pull-down/input)
18,GATGATTGTTCTCCCAGCTGATGAATTAGTTGCATCGAGTAAACAAATTTTCCTAATCTTTCTGTTCAAGCGCCATCTAC,1.65 RPM ratio (pull-down/input)
19,GATGATTGTTCTCCCAGCTGATGAATTATTGTCATCGAGTAAACAAATTTTCCTAATCTTTCTGTTCAAGCGCCATCTAC,1.86 RPM ratio (pull-down/input)
20,GATGATTGTTCTCCCAGCTGATGAATTTGTGATTTCGAGTAAACAAATTTTCCTAATCTTTCTGTTCAAGCGCCATCTAC,1.41 RPM ratio (pull-down/input)
21,GATGATTGTTCTCCCAGCTGATGAATTTATGTTTTCGAGTAAACAAATTTTCCTAATCTTTCTGTTCAAGCGCCATCTAC,2.76 RPM ratio (pull-down/input)

row,Sequence,binding signal
1,GATGATTGTTCTCCCAGCTGATGAATTGGTGCCATCGAGTAAACAAATTTTCCTAATCTTTCTGTTCAAGCGCCATCTAC,0.972 RPM ratio (pull-down/input)
2,GATGATTGTTCTCCCAGCTGATGAATTTGTTTCGTCGAGTAAACAAATTTTCCTAATCTTTCTGTTCAAGCGCCATCTAC,1.3 RPM ratio (pull-down/input)
3,GATGATTGTTCTCCCAGCTGATGAATTTGTTTCATCGAGTAAACAAATTTTCCTAATCTTTCTGTTCAAGCGCCATCTAC,1.33 RPM ratio (pull-down/input)
4,GATGATTGTTCTCCCAGCTGATGAATTGTCTATTTCGAGTAAACAAATTTTCCTAATCTTTCTGTTCAAGCGCCATCTAC,1.31 RPM ratio (pull-down/input)
5,GATGATTGTTCTCCCAGCTGATGAATTGATTTGATCGAGTAAACAAATTTTCCTAATCTTTCTGTTCAAGCGCCATCTAC,1.07 RPM ratio (pull-down/input)
6,GATGATTGTTCTCCCAGCTGATGAATTTCTGATGTCGAGTAAACAAATTTTCCTAATCTTTCTGTTCAAGCGCCATCTAC,1.23 RPM ratio (pull-down/input)
7,GATGATTGTTCTCCCAGCTGATGAATTAGCAGGATCGAGTAAACAAATTTTCCTAATCTTTCTGTTCAAGCGCCATCTAC,0.814 RPM ratio (pull-down/input)
8,GATGATTGTTCTCCCAGCTGATGAATTCTTTATTTCGAGTAAACAAATTTTCCTAATCTTTCTGTTCAAGCGCCATCTAC,1.03 RPM ratio (pull-down/input)
9,GATGATTGTTCTCCCAGCTGATGAATTGTGGTTATCGAGTAAACAAATTTTCCTAATCTTTCTGTTCAAGCGCCATCTAC,1.27 RPM ratio (pull-down/input)
10,GATGATTGTTCTCCCAGCTGATGAATTACAATTGTCGAGTAAACAAATTTTCCTAATCTTTCTGTTCAAGCGCCATCTAC,1.4 RPM ratio (pull-down/input)
11,GATGATTGTTCTCCCAGCTGATGAATTTCTTGGGTCGAGTAAACAAATTTTCCTAATCTTTCTGTTCAAGCGCCATCTAC,0.716 RPM ratio (pull-down/input)
12,GATGATTGTTCTCCCAGCTGATGAATTCCCGTTTTCGAGTAAACAAATTTTCCTAATCTTTCTGTTCAAGCGCCATCTAC,0.97 RPM ratio (pull-down/input)
13,GATGATTGTTCTCCCAGCTGATGAATTTGTGAGCTCGAGTAAACAAATTTTCCTAATCTTTCTGTTCAAGCGCCATCTAC,0.999 RPM ratio (pull-down/input)
14,GATGATTGTTCTCCCAGCTGATGAATTCGGACTATCGAGTAAACAAATTTTCCTAATCTTTCTGTTCAAGCGCCATCTAC,0.87 RPM ratio (pull-down/input)
15,GATGATTGTTCTCCCAGCTGATGAATTGTCCCTCTCGAGTAAACAAATTTTCCTAATCTTTCTGTTCAAGCGCCATCTAC,0.967 RPM ratio (pull-down/input)
16,GATGATTGTTCTCCCAGCTGATGAATTCCCGCTTTCGAGTAAACAAATTTTCCTAATCTTTCTGTTCAAGCGCCATCTAC,0.937 RPM ratio (pull-down/input)
17,GATGATTGTTCTCCCAGCTGATGAATTAATAACCTCGAGTAAACAAATTTTCCTAATCTTTCTGTTCAAGCGCCATCTAC,1 RPM ratio (pull-down/input)
18,GATGATTGTTCTCCCAGCTGATGAATTCGTCCTATCGAGTAAACAAATTTTCCTAATCTTTCTGTTCAAGCGCCATCTAC,0.835 RPM ratio (pull-down/input)
19,GATGATTGTTCTCCCAGCTGATGAATTTTAGTAATCGAGTAAACAAATTTTCCTAATCTTTCTGTTCAAGCGCCATCTAC,1.75 RPM ratio (pull-down/input)
20,GATGATTGTTCTCCCAGCTGATGAATTTGTATTCTCGAGTAAACAAATTTTCCTAATCTTTCTGTTCAAGCGCCATCTAC,1.44 RPM ratio (pull-down/input)
21,GATGATTGTTCTCCCAGCTGATGAATTCAATTGATCGAGTAAACAAATTTTCCTAATCTTTCTGTTCAAGCGCCATCTAC,1.02 RPM ratio (pull-down/input)
